Results: article PMC4336329 (PLoS ONE, 2015)
The whole screen tested about 310,000 compounds, of which about 14,000 (4.5%) showed an effect of 50% or more. The effect is printed as a negative number. The sample holds strong results, similar compounds and a random draw of the others, so the mix is not that of the screen.

These compounds were tested against human ether-à-go-go-related gene (hERG) potassium channel (human, UniProt Q12809) (assay: primary screen, population patch clamp on CHO cells stably expressing hERG; higher = less effect of the substance).
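Also: peak tail current of the secondary pulse compared with the same well before compound.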

Sequence of human ether-à-go-go-related gene (hERG) potassium channel (Q12809 whole entry, looked up): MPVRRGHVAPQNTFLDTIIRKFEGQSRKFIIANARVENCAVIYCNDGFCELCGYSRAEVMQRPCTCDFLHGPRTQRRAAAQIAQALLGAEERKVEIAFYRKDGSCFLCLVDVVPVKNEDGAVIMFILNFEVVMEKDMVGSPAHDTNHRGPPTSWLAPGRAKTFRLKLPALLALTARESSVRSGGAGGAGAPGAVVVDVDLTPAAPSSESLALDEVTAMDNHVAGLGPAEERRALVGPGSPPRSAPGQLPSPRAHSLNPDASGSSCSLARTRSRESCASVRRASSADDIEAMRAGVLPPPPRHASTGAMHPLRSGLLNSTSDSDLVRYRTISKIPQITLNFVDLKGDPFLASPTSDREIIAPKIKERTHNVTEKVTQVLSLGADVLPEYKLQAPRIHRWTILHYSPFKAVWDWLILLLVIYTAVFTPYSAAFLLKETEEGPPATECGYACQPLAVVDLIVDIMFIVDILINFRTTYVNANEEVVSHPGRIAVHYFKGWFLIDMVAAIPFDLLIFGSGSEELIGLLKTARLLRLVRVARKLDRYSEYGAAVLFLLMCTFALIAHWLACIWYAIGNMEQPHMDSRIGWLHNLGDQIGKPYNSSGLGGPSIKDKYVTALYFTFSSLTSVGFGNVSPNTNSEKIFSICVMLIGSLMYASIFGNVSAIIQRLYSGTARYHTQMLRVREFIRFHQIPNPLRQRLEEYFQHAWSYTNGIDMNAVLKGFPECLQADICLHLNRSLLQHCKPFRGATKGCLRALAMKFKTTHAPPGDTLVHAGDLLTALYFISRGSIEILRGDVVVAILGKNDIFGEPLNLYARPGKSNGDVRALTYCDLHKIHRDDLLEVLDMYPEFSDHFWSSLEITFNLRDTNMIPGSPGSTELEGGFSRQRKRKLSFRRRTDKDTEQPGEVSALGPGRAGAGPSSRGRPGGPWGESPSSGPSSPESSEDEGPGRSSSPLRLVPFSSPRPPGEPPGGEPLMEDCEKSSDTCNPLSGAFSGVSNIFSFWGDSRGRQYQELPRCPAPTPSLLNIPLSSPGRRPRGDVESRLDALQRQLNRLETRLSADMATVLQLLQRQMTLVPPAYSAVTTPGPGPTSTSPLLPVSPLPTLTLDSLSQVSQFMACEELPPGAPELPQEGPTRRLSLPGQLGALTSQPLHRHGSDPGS

Compound | hERG current change (%, negative = inhibition) at 10uM
O=C(CNCc1ccco1)Nc1cc(S(=O)(=O)N2CCOCC2)ccc1N1CCCC1 | -14.4%
COCCNC(=O)C1CCN(C(=O)C2CC(=O)N(c3ccc(C)cc3)C2)CC1 (stereo not drawn) | 7.39%
COc1cc(/C=C/C(=O)N2CCN(CC(O)COc3ccccc3)CC2)cc(OC)c1OC.Cl (stereo not drawn) | -8.44%
O=[N+]([O-])c1ccc(C2=Nn3cnnc3SC2)cc1 | -62.2%
CCC(=O)N1CCCc2cc(S(=O)(=O)N3CCN(c4ccccc4F)CC3)ccc21 | -23.7%
Cc1sc2ncnc(SCC(=O)Nc3ccc(CN4CCCC4)cc3)c2c1C | -72.6%
COc1cc(CC(NC(C)=O)C(=O)NC2CCN(c3c(Cc4ccccc4)c(C)nc4ncnn34)CC2)cc(OC)c1 (stereo not drawn) | 12%
O=C1c2ccccc2C(=O)N1c1ccc(S(=O)(=O)N2CCCCC2)cc1 | 15.4%
CCS(=O)(=O)NCc1nnc2n1-c1ccc(Br)cc1C(c1ccccc1Cl)=NC2 | -49%
CCN(Cc1nc2cc(Cl)ccc2c(=O)[nH]1)C(=O)c1cccc(OCc2c(C)noc2C)c1 | -57.4%
COCCn1c(SCC(=O)Nc2cccc(OC)c2)nc2c(oc3ccccc32)c1=O | -42.2%
O=C(NC(=S)N1CCCCC1c1cccnc1)c1ccccc1 (stereo not drawn) | 4.5%
CCN1CCN(C(=O)C2CCN(c3nnc(-n4c(C)ccc4C)s3)CC2)CC1 | -13%
O=C(CCCCCn1c(SCC(=O)c2ccccc2)nc2ccccc2c1=O)NCc1ccco1 | 10.8%
COc1ccc(Cl)cc1S(=O)(=O)N1CCC(C(=O)NC2CCCC2)CC1 | -21.2%
CCCn1c(SCC(=O)Nc2nccs2)nnc1-c1cccnc1 | -0.265%
COc1cccc2cc(C(=O)NCc3ccc(Cl)cc3)c(=O)oc12 | 14.4%
CC(C)(C)SCCNC(=O)c1ccc(Cl)c(S(=O)(=O)N2CCOCC2)c1 | -6.74%
CCN(CC)S(=O)(=O)c1cccc(-c2cn3cc(C)ccc3n2)c1 | -9.87%
CCN(Cc1ccccc1)C(=O)COC(=O)c1cc(S(=O)(=O)Nc2c(C)n(C)n(-c3ccccc3)c2=O)ccc1C | -74.9%
COC(=O)c1ccc(NC(=O)COc2cccc(-n3cnnn3)c2)cc1 | 6.77%
CC[n+]1ccc(/C=C/c2c[nH]c3ccccc23)cc1.[Cl-] | -6.54%
Nc1nnc(-c2ccccc2)c(-c2ccccc2)n1 | -10.7%

Compound | hERG current change (%, negative = inhibition) at 10uM
O=C(NP(=O)(N1CCOCC1)N1CCOCC1)C1=C(N2CCOCC2)/C(=C\c2ccccc2)CC1 | 18.1%
COc1ccc(C)cc1NC(=O)CSCc1ccccc1C | -4%
O=S(=O)(Nc1ccccc1F)c1ccc(Cl)nc1 | 5.63%
COc1ccc(/C=C/C(=O)NC(=S)NNC(=O)Cc2cccs2)cc1OC | 17.9%
Cc1c(C(C)O)nnn1-c1nonc1N (stereo not drawn) | -2.42%
CCOC(=O)Cn1cc(C(=O)c2ccccc2F)c2ccccc21 | -71%
N=c1c2c3c(sc2ncn1N)CCCC3 | 2.04%
COc1ccc2cc(OCC(=O)NNC(=O)Nc3ccc(C(C)=O)cc3)ccc2c1 | 9.54%
CC1CCN(S(=O)(=O)c2ccc3c(c2)N(CC(=O)NCCCN2CCCC(C)C2)C(=O)CO3)CC1 (stereo not drawn) | -8.35%
Cn1cc(CN2CCCC(CO)(Cc3ccccc3)C2)cn1 (stereo not drawn) | 4.27%
Cc1nn(Cc2c(F)c(F)c(F)c(F)c2F)c(C)c1NC(=O)c1cccc(COc2ccccc2Cl)c1 | -3.4%
O=C(CC1C(=O)NCCN1Cc1c(F)cccc1Cl)NCCCn1cccn1 (stereo not drawn) | 10.8%
COc1ccc(S(=O)(=O)N/N=C(/C)c2ccncc2)cc1OC | -1.27%
Cc1ccc(S(=O)(=O)Nc2cccc(C(=O)NCCCN3CCOCC3)c2)cc1F | -10.2%
O=C(c1cc(-c2ccco2)nc2ccccc12)N1CCN(c2ccc(F)cc2)CC1 | -28.8%
CC(C)CCN1CCC(n2nccc2NC(=O)c2ccc3c(c2)OCO3)CC1 | -5.16%
CCOC(=O)N1CCN(C(=O)C2CCCN(S(=O)(=O)c3cc(C)ccc3OC)C2)CC1 (stereo not drawn) | -5.57%
Cc1ccc(C)c(N2CCN(CCN3CCCCC3)CC2)c1.Cl | -3.6%
Cl.O=C1c2cccc3cccc(c23)C(=O)N1CC1CCN(CC(O)COCc2ccc3c(c2)OCO3)CC1 (stereo not drawn) | -75.3%
COc1ccc(C(=O)C2CCCN(C(=O)c3cc(C)on3)C2)cc1F (stereo not drawn) | -6.98%
CC(C)Cn1c(N)c(C(=O)CSc2ncccn2)c(=O)n(C)c1=O | 6.81%
COc1cc(CN2CCC(Cc3ccccc3)CC2)cc([N+](=O)[O-])c1O | 0.943%
